Consider 56 compounds from PubChem BioAssay AID2685 (National Center for Advancing Translational Sciences (NCATS), 2010).

The structures appear in SMILES notation. Among all 320,000 compounds or so, about 2,100 (0.66%) were called active. About 53% were inconclusive and are not listed. Calls follow the shape of the dose curve; as a rule, active = well fitted inhibition curve with a large enough effect in the signal ratio, with a control signal flat (not every such curve was filed as active); inconclusive = small, poorly fitted or top-dose-only effect, or effect the other way, or a change in a side signal; inactive = flat fitted curve, though single readings scatter; the % refers to the signal ratio. The list comes from a sample in which actives are over-represented; it also holds similar structures and randomly drawn compounds.
Potency is read from the fitted curve at half-maximal effect.

A short description of this assay: qHTS Assay for Lipid Storage Modulators in Drosophila S3 Cells.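 As to cell number change: cells counted by Cell Tracker Red CMTPX staining in the red channel.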 As to lipid storage change, negative = inhibition: % is scaled to controls: 0 for no effect and ±100 for the full control effect. The settings on record: BODIPY lipid droplet fluorescence, 18-24 h, cells fed with added oleic acid; cell number change: measured here: cell count max response; series mostly up to 46.1 µM; lipid storage change, negative = inhibition: at the top concentration. The method, boiled down: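 Drosophila S3 cells loaded with oleic acid (400 uM, as added) and compounds at several concentrations; lipid droplets imaged by 488-nm laser-scanning cytometry, 500–530 nm intensity and object ratio to cell channel. Percent activity normalized to 20 uM Triacsin C.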
(In general: qHTS replaces the single test concentration by a dilution series.)
As for `Cc1ccc(S(=O)(=O)NCc2ccccc2)cc1C(=O)N(C)CC(=O)Nc1c(Cl)cccc1Cl`, the call was inactive.

For the compound `CC(C(=O)N1CCc2ccccc2C1)N(c1ccccc1)S(C)(=O)=O` (centres undefined), the Potency is 2.06 µM (active) and the cell number change is -18%.

On to `O=C(/C=C/c1ccccc1[N+](=O)[O-])NCCN1C(=O)S/C(=C\c2ccc(F)cc2)C1=O`, for which the compound was called inactive and the cell number change was -11.5%.

Take `O=C(c1c(F)cccc1F)N(C1CCCCC1)C1CCCCC1`: the call was inactive and the cell number change amounted to -23%.

Take `O=C(Nc1ccc(S(=O)(=O)N2CCOCC2)cc1)c1ccco1`: the outcome was inactive.

On to `CCOC(=O)c1c(O)c(O)c(C(=O)OCC)n1-c1ccccc1`, for which the “lipid storage change, negative = inhibition” value was -6.73% (inactive) and the cell number change was 6.34%.

As to `Nc1ccc2c(c1)C/C(=C/c1ccco1)C2=O`, the “lipid storage change, negative = inhibition” value is 27.6% (inactive).

In the case of `CCOC(=O)N1CCN(CC(O)c2c[nH]c3ccccc23)CC1` (centres undefined), the “lipid storage change, negative = inhibition” value was 1.13% (inactive) and the cell number change turned out to be 14.4%.

For the compound `CN(c1ccccc1)S(=O)(=O)c1cccc(NC(=O)CN2CCc3ccccc3C2)c1`, the result was inactive.

For the compound `C=CCn1c(C)c(C(C)=O)c(N2CCCC2)nc1=S`, the “lipid storage change, negative = inhibition” value is 0.966% (inactive) and the cell number change came out at 0.195%.

On to `CCCc1cc(=O)oc2cc(C)cc(OCC(=O)NCc3ccccn3)c12`, for which the Potency is 11.6 µM (active) and the cell number change came out at 6.85%.

As to `CC1(C)CC2(C)Nc3ccccc3N2C(=S)N1` (centres undefined), the “lipid storage change, negative = inhibition” value was 3.67% (inactive) and the cell number change came out at -13.1%.

Take `CC(=O)C1=C(O)C(=O)N(CCN2CCOCC2)C1c1ccccc1` (centres undefined): the Potency is 20.6 µM (active) and the cell number change stood at 1.7%.

For `COc1ccc2nc(SCC(=O)NC3CCCCC3)[nH]c2c1`, the “lipid storage change, negative = inhibition” value was 7.03% (inactive) and the cell number change was 19.4%.

With `Cc1ccc([N+](=O)[O-])cc1NC(=O)CN(C)CCOc1ccccc1`, the “lipid storage change, negative = inhibition” value was 14.4% (inactive) and the cell number change was 12%.

For `CCc1cc(C(=O)N2CCN(S(=O)(=O)c3ccc(Cl)cc3)CC2)sc1C`, the Potency is 11.6 µM (active) and the cell number change turned out to be 6.97%.

On to `CCS(=O)(=O)N1CCN(S(=O)(=O)c2ccc(S(=O)(=O)NC3CC3)cc2)CC1`, for which the Potency was 6.51 µM (active) and the cell number change is 8.57%.

For `O=C(CCN1C(=O)/C(=C/c2ccco2)SC1=S)Nc1ccc(C(=O)O)c(O)c1`, the “lipid storage change, negative = inhibition” value was -2.83% (inactive) and the cell number change is -0.876%.

`COCC(C)NC(=O)COc1ccc(Cl)cc1Cl` (centres undefined): the “lipid storage change, negative = inhibition” value is 8.5% (inactive) and the cell number change was determined as 14.4%.

As to `O=C(CNC(=O)c1ccc(Br)o1)Nc1ncccc1O`, the “lipid storage change, negative = inhibition” value is 16.8% (inactive).

For `COc1cc2c(cc1OC)CN(c1ccc(-c3ccccc3OC)nn1)CC2`, the “lipid storage change, negative = inhibition” value was -6.67% (inactive) and the cell number change is -18%.

`Cc1cccc(C(=O)NC2CCCCCCC2)c1`: the “lipid storage change, negative = inhibition” value is 6.47% (inactive) and the cell number change was determined as 5.98%.

Take `CC1CN(C(=O)c2ccc(C(=O)c3ccccc3)cc2)CC(C)O1` (centres undefined): the “lipid storage change, negative = inhibition” value is 12.1% (inactive) and the cell number change is -18.7%.

For `C=CCN(C(=O)c1csnn1)C(C(=O)NC1CCCC1)c1c(F)cccc1Cl` (centres undefined), the Potency was 9.2 µM (active) and the cell number change was 0.427%.

In the case of `COc1cc(C(=O)NCCOc2cc(C)cc(C)c2)cc(OC)c1OC`, the “lipid storage change, negative = inhibition” value was 0.714% (inactive) and the cell number change was 3%.

Take `Cc1nc2ncnn2c(C)c1CCC(=O)NC(C)CCc1ccco1` (centres undefined): the “lipid storage change, negative = inhibition” value was -27.5% (inactive) and the cell number change was found to be -25.3%.

With `O=C(NC(Cc1c[nH]c2ccccc12)C(=O)O)c1ccc(F)cc1` (centres undefined), the “lipid storage change, negative = inhibition” value was -8.21% (inactive) and the cell number change stood at -8.38%.

Regarding `CCC1CCCCN1CCCNC(=O)CCC(=O)N1CCOc2ccccc21` (centres undefined), the “lipid storage change, negative = inhibition” value is -28.6% (inactive) and the cell number change was 10.7%.

With `CC(=O)N(C)C1=C(N2CCOCC2)C(=O)c2ccccc2C1=O`, the “lipid storage change, negative = inhibition” value was -6.67% (inactive) and the cell number change stood at 0.283%.

For `CN(CCCC1CCCC1)C(=O)c1cc(COc2ccc(F)cc2F)on1`, the “lipid storage change, negative = inhibition” value is -23.9% (inactive) and the cell number change is 15.8%.

In the case of `CC1=N/C(=C/c2ccco2)C(=O)O1`, the “lipid storage change, negative = inhibition” value was 0.0552% (inactive) and the cell number change was found to be -0.878%.

In the case of `CC(C)CN1CCN(Cc2cccn2-c2ccc(Cl)cn2)CC1CCO` (centres undefined), the “lipid storage change, negative = inhibition” value was 5.56% (inactive) and the cell number change turned out to be 10.5%.

Take `CN(C)S(=O)(=O)N1CCN(C(=O)N2CCOCC2)CC1`: the Potency is 5.8 µM (active) and the cell number change was -2.73%.

`COc1cc(OC)c2ccc(=O)oc2c1C(CCN1CCCC1)c1ccc(N(C)C)cc1` (centres undefined): the “lipid storage change, negative = inhibition” value is 0.139% (inactive) and the cell number change was 0.759%.

Turning to `O=C(COC(=O)c1ccc[nH]c1=O)NC1CCCc2ccccc21` (centres undefined), the “lipid storage change, negative = inhibition” value is -20.5% (inactive) and the cell number change was 6.05%.

On to `Cc1ccc(-n2nc(C)c3c(C)c(CCC(=O)O)c(C)nc32)cc1C`, for which the “lipid storage change, negative = inhibition” value was -1.95% (inactive) and the cell number change is 9.26%.

On to `O=C(COC(=O)c1cc2ccccc2o1)NCc1ccco1`, for which the Potency is 0.206 µM (active) and the cell number change was -22.2%.

`CCOc1ccc(Cn2nnc(C(=O)NCCc3ccccc3)c2N)cc1`: the “lipid storage change, negative = inhibition” value was -7.29% (inactive) and the cell number change came out at -4.24%.

With `COc1ccc(CNC(=O)CN2c3ccccc3S(=O)(=O)c3ccccc32)cc1`, the result was inactive.

Turning to `O=C(C1=C[C@@H](c2coc3ccccc3c2=O)C[C@@H](OCCCCO)O1)N1CCN(Cc2ccc3c(c2)OCO3)CC1`, the “lipid storage change, negative = inhibition” value was -7.19% (inactive) and the cell number change came out at -4.69%.

Regarding `O=C(Cc1ccc(Cl)cc1)NNC(=O)C1CC=CCC1C(=O)O` (centres undefined), the Potency is 18.4 µM (active).

For the compound `CSc1nsc(SCC(=O)Nc2ccc(C(N)=O)cc2)n1`, the Potency was 6.51 µM (active) and the cell number change is 8.7%.

On to `CCCCn1c(=O)[nH]c(=O)c2c1nc(-c1ccc(-c3ccc(F)cc3)o1)n2C`, for which the “lipid storage change, negative = inhibition” value is 26% (inactive) and the cell number change came to 10.6%.

On to `COC(=O)c1ccccc1Oc1ccc(NC(=O)CCCl)cc1`, for which the call was inactive and the cell number change came to -3.28%.

With `COc1cc(S(=O)(=O)N(C)C)ccc1F`, the “lipid storage change, negative = inhibition” value was -0.809% (inactive) and the cell number change turned out to be -10.1%.

For `O=C(NNC(=S)NC1CC2C=CC1C2)c1cccnc1` (centres undefined), the “lipid storage change, negative = inhibition” value was 2.66% (inactive) and the cell number change was 2.14%.

Consider `CCOc1ccc(CCNC(=O)c2ccc3ccccc3n2)cc1OCC`, for which the Potency was 8.2 µM (active) and the cell number change is -6.07%.

As to `Cc1c(OCC(=O)NCC2CCC(C(=O)O)CC2)ccc2c(-c3ccccc3)cc(=O)oc12` (centres undefined), the “lipid storage change, negative = inhibition” value was 6.37% (inactive) and the cell number change came to 0.647%.

Consider `COc1ccc(C2/C(=C(\O)c3ccc(OC)c(Cl)c3)C(=O)C(=O)N2CCN(C)C)cc1` (centres undefined), for which the “lipid storage change, negative = inhibition” value was -3.93% (inactive) and the cell number change was 7.61%.

For `COc1cccc(CNCC(O)COc2ccc(C(=O)c3ccccc3)cc2)c1` (centres undefined), the “lipid storage change, negative = inhibition” value is 0.646% (inactive) and the cell number change was -29.5%.

Regarding `COc1cccc(/C=C2/C(=O)NN(c3ccc(F)cc3)C2=O)c1`, the “lipid storage change, negative = inhibition” value was 69% (inactive) and the cell number change is 8.15%.

On to `O=C(COc1ccc(-c2ccccc2)cc1)NNC(=O)Nc1ccc(F)cc1F`, for which the “lipid storage change, negative = inhibition” value was 8.38% (inactive).

With `CCOc1ccc2oc(C(=O)OCC(=O)NC(=O)NC)c(C)c2c1`, the “lipid storage change, negative = inhibition” value is -6.75% (inactive) and the cell number change is -6.07%.

In the case of `CCn1c(CCNC(=O)c2ccc(C)cc2)n[nH]c1=S`, the “lipid storage change, negative = inhibition” value is 18% (inactive) and the cell number change worked out at 22.9%.

With `CNC(=O)c1ccc(NC(=O)CC23CC4CC(CC(C4)C2)C3)cc1`, the call was inactive and the cell number change was 12.8%.

For `CC1CCC2(CC1)NC(=O)N(CC(=O)NC(=O)Nc1ccc3c(c1)OCCO3)C2=O` (centres undefined), the “lipid storage change, negative = inhibition” value is 2.79% (inactive) and the cell number change is 17.3%.
